Bioassay records (PubChem BioAssay)
Sampled rows, rich in hits. Any-hit rate of the full collection: about 14%.
4MU fluor: qHTS Assay for Spectroscopic Profiling in 4-MU Spectral Region; compound autofluorescence, 340/450 nm, 4-MU equivalents; hits give high values; max dye-equivalent concentration, M; hit rate 11% among 59,000; AID 589, 2007; in the data active means max dye-equivalent concentration above about 10 nM; inconclusive means mostly about 1.1 nM to 9.6 nM
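Intrinsic fluorescence at 340/450 nm (ex/em) was read after 15 min at room temperature in pH 8.0, 100 mM Tris. Each compound concentration expressed as 4-MU-equivalent concentration from a six-point 4-MU standard series on each plate.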
HADH2 inh: qHTS Assay for Inhibitors of HADH2 (Hydroxyacyl-Coenzyme A Dehydrogenase, Type II) | Potency, µM (doses to about 57.1 µM), inactives show at the top dose activity change, negative = inhibition, most hits filed as inhibitors | AID 886, 2007 | hit rate 3.4% among 73,000 | recombinant HADH2, NADH fluorescence, beta-hydroxybutyryl-CoA; further: potency means the concentration at half of the fitted maximal effect; on the % scale 0 is the no-effect control and ±100 the full control effect; nearly all actives have a fitted effect of over 60% in size
Target sequence (Q99714 whole entry, looked up, one chain of several): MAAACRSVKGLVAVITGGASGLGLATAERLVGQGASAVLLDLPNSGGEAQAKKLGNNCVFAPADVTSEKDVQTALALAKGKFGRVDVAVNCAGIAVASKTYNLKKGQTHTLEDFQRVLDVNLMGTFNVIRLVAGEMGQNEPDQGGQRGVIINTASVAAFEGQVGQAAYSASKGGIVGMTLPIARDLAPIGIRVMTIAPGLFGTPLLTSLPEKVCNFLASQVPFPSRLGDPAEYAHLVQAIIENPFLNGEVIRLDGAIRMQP
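Buffer 100 mM Tris-HCl pH 9.0/0.01% Tween-20; HADH2 20 nM; NAD+ 1 mM; beta-hydroxybutyryl-CoA 90 uM (all final). 15 min cpd preincubation, RT.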
AID923: qHTS Assay for Allosteric/Competitive Inhibitors of Caspase-1: Spectroscopic Profiling in AFC Spectral Region; Potency, µM (top dose mostly 57.5 µM), for inactives: top-dose fluorescence increase, actives largely listed as activators; AID 923, 2007; hit rate 1.1% among 75,000; compound fluorescence, AFC spectral region (405/520 nm); further: potency means the concentration at half of the fitted maximal effect; 0% is about no effect
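Titrations up to 57 uM read every 20 sec for 3 min (405/520 nm) with 50 nM caspase 1 and 5 uM Ac-WEHD-AFC, pH 7.5 HEPES buffer. Fluorescence-vs-time intercept gave baseline, scaled against on-plate AFC standard.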
CRE-bla Fsk: Cell signaling CRE-BLA (Fsk stim). CHO CRE-bla reporter (cAMP response element driving beta-lactamase), forskolin EC10, beta-lactamase ratio. AID 662, 2007. hit rate 2.5% among 71,000. Potency, µM (highest dose often 38.2 µM), inactives show top-dose activity change, negative = inhibition, usual class: activators; active means well fitted activation curve with a large enough effect in the signal ratio, with a control signal flat, not every such curve was filed as active; inconclusive means small, poorly fitted or top-dose-only effect, or effect the other way, or a change in a side signal; the % refers to the signal ratio; further: potency means the concentration at half of the fitted maximal effect; % of control where 0% means no effect
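Titrated compounds plus EC10 NKH 477 on CHO CRE-bla cells, 3 h, 37 °C. CCF4, 2 h RT. Ratio 460/530 nm → AC50.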
HSD17B inh: qHTS Assay for Inhibitors of HSD17B4, hydroxysteroid (17-beta) dehydrogenase 4; 3-hydroxyacyl-CoA dehydrogenase type-2 (Homo sapiens), Q99714; AID 893, 2007; hit rate 7.6% among 75,000; recombinant HSD17B10, NADH fluorescence kinetic; Potency, µM (doses to about 57.1 µM), for inactives: top-dose activity change, negative = inhibition, most hits filed as inhibitors;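 further: the protocol describes HADH2 (HSD17B10) and not the HSD17B4 of the title; potency means the concentration at half of the fitted maximal effect; on the % scale 0 is the no-effect control and ±100 the full control effect; nearly all actives have a fitted effect of over 70% in size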
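His-tagged E. coli-expressed HADH2 at 20 nM in 100 mM Tris-HCl pH 9.0 with 0.01 % Tween-20, preincubated 15 min with compound at room temperature. Reaction with 1 mM NAD+ and 90 uM beta-hydroxybutyryl coenzyme A; NADH fluorescence (360/450 nm) read kinetically over 4 min, last minus first point.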
A350 fluor: qHTS Assay for Spectroscopic Profiling in A350 Spectral Region. Compound autofluorescence, 340/450 nm, Alexa 350 dye-equivalents; hits give high values. max dye-equivalent concentration, M. hit rate 11% among 59,000; in the data active means max dye-equivalent concentration above about 10 nM; inconclusive means mostly about 1.1 nM to 9.6 nM
Numbers without * were called inactive; i = inactive; ? = inconclusive; / = not tested or not shown; [ ] = remark or other dose. Unless noted, the call rests on the fitted dose curve; in most records, active means well fitted curve in the direction sought with a large enough effect; inconclusive means small, poorly fitted or top-dose-only effect, or another doubt; inactive means no such curve, though single readings can be large; an effect the other way counts as inactive or inconclusive.

SMILES	4MU fluor	HADH2 inh	AID923	CRE-bla Fsk	HSD17B inh	A350 fluor
CN1CCN(c2cc(-c3ccccc3Cl)ncn2)CC1	i	11.3%	0.8%	4.8%	8.2%	i
COc1ccc2[nH]c3nc(SCc4nnc(-c5ccccc5)o4)nnc3c2c1	i	48.6%	2.1%	3.98µM*	-4.7%	i
Cc1cc(=O)oc2cc(OCc3nnc(-c4ccccc4Br)o3)ccc12	2.9e-07M*	56.3%	1.2%	?	25.1µM*	2.66e-07M*
c1c2c(cc3sc(N4CCOCC4)nc13)OCO2	i	10µM*	1.1%	8.1%	?	i
O=C(Nc1nccs1)c1cc(N2CCOCC2)nc2ccccc12	1.03e-08M*	-4.1%	-1.1%	?	-12.9%	1.53e-08M*
CCn1c(SCc2ccccc2)nnc1-c1ccc(S(=O)(=O)N2CCCCC2)cc1	i	-5.9%	0.0%	-7.6%	-27.2%	i
C=C1CC[C@H](O)C/C1=C/C=C1\CCC[C@]2(C)[C@H]1CC[C@H]2[C@@H](C)/C=C\[C@@H](C)C(C)C	i	-16.7%[25.6 µM]	-0.7%[25.7 µM]	-1.9%[17.1 µM]	-2.4%[25.6 µM]	i
CN=C(N)/N=C(\N)Nc1cc2ccccc2c2ccccc12	i	2.6%[11.4 µM]	0.9%[11.5 µM]	3.7%[7.6 µM]	14.6%[11.4 µM]	i
C[N+]1(C)CCO[C@](O)(c2ccccc2)C1	i	-1.4%[11.4 µM]	-0.1%[11.5 µM]	?	3.4%[11.4 µM]	i
COCCN1Cc2cccc(C(=O)Nc3cccc(OC)c3)c2C1=O	i	3.2%	0.6%	?	11.4%	i
C/C(=C\c1ccc(Cl)cc1)C(C)(C)C(=O)O	i	-0.9%[11.4 µM]	0.6%[11.5 µM]	13.2%[7.6 µM]	1.0%[11.4 µM]	i
C=C/C(C)=C/[C@]1(C)SC(=O)C(C)=C1O	i	?	-2.8%	-0.2%	?	i
COc1ccc(COC(=O)N/N=C2/C[C@@H](O)[C@@H](O)[C@@H]3[C@H]4C(=O)N(c5ccc(F)cc5F)C(=O)[C@@H]4CC[C@H]23)cc1	/	3.0%[11.4 µM]	-0.8%[11.5 µM]	/	3.5%[11.4 µM]	/
CC(C)OCC1CO1 (stereo unspecified)	/	-27.7%	3.9%	-13.4%	-3.7%	/
COc1cccc(-c2nccc(NCc3ccccc3)n2)c1	i	7.5%	-0.3%	-6.3%	-2.4%	i
COc1cc(OC)c2c(OC)c(-c3ccc4c(c3)OCO4)c(=O)oc2c1	/	/	2.4%	/	?	/
CC(C)[C@@H](C)/C=C\[C@@H](C)[C@@H]1CC[C@H]2C3=CC=C4C[C@@H](O)CC[C@]4(C)[C@H]3CC[C@]21C	i	14.2%[11.4 µM]	-0.5%[11.5 µM]	-3.8%[7.6 µM]	5.3%[11.4 µM]	i
CCOC(=O)c1ccc2nc3c(cc2c1)CCS3	2.56e-08M*	14.1%	-0.5%	?	25.1µM*	2.74e-08M*
CCN(CC)CCn1c(-c2ccccc2)nc2c(N3CCOCC3)nc(C)nc21	/	?	13.6%	11.0%	?	/
COc1cc(-c2nc(S(=O)(=O)c3ccc(C)cc3)c(N(C)C)o2)cc(OC)c1OC	i	-3.2%	-1.0%	2µM*	-0.7%	i
COc1ccc(B(O)O)cc1	/	0.6%	-1.2%	/	8.0%	/
CCSc1nc2ccccc2n1Cc1nc(N)nc(N(C)C)n1	i	4.0%	-1.3%	?	-0.9%	i
COc1ccc(CNc2cc(-c3cccc(NS(C)(=O)=O)c3)ncn2)c(OC)c1	i	2.7%	0.1%	?	1.2%	i
COC(=O)Sc1nnc(-c2ccc(Br)cc2)o1	i	7.94µM*	0.4%	-7.5%	?	i
CN1C(=O)C2(N=c3ccccc3=N2)c2ccccc21	1.11e-07M*	/	/	/	/	1.2e-07M*
SMILES	4MU fluor	HADH2 inh	AID923	CRE-bla Fsk	HSD17B inh	A350 fluor
COCCN(CCOC)c1nc(C)nc2c1nc(-c1ccccc1)n2CCCN1CCCCC1C (stereo unspecified)	/	-8.8%	1.1%	2.7%	25.1µM*	/
COCCn1c(=S)[nH]c2cc(C(=O)N3CCC(C(N)=O)(N4CCCCC4)CC3)ccc2c1=O	1.3e-08M*	-0.7%	-0.8%	8.1%	1.4%	1.15e-08M*
Cc1ccc(C(=O)Nc2ccccc2N2CCOCC2)c(C)c1	/	6.4%	0.3%	/	4.1%	/
C=CCC1(C)OC=Cc2nc3cc(Cl)c(Cl)cc3nc21 (stereo unspecified)	/	-10.8%[11.4 µM]	1.8%[11.5 µM]	/	-26.6%[11.4 µM]	/
O=c1c(-c2cccc(Cl)c2)nc2cncnc2n1-c1ccccc1	?	2.9%	8.5%	?	-28.6%	?
CCCn1c(C)nc2c(N3CCOCC3)nc(C)nc21	/	15.7%	1.6%	10µM*	-6.5%	/
CCOC(=O)CSc1nc2sc3c(c2c(=O)n1CC)CC(C)(C)OC3	/	-17.2%	-1.3%	?	-8.8%	/
N#Cc1nc(-c2ccccc2)oc1NCCN1CCCCC1	?	?	-0.7%	20.7%	25.1µM*	?
O=c1cc(-c2ccc(O)c(O)c2)oc2cc(OC3OC(CO)C(O)C(O)C3O)cc(O)c12 (stereo unspecified)	/	/	0.3%	/	-22.0%	/
Cc1cc2ncn(CC(=O)O)c2cc1C	i	-2.2%[11.4 µM]	-0.9%[11.5 µM]	-0.8%[7.6 µM]	-4.1%[11.4 µM]	i
CC(C)N(Cc1ccccc1)S(=O)(=O)c1n[nH]c(C(C)(C)C)n1	i	18.6%[11.4 µM]	3.8%[11.5 µM]	-13.4%[7.6 µM]	4.3%[11.4 µM]	?
CC(=O)[C@H](CC(C)C)NC(=O)[C@@H](CC(C)C)NC(=O)[C@H](CC(C)C)NC(=O)OCc1ccccc1	/	3.1%	-2.7%	?	10.0%	/
Cc1ccc(NC(=O)c2cc(N3CCOCC3)nc3ccccc23)cc1	8.09e-08M*	/	/	/	/	1.06e-07M*
CCCOc1ccc2oc(=O)c3c(c2c1)CCCN3C(=O)CN(C)Cc1ccccc1	2.69e-08M*	-9.5%	-0.1%	?	-19.7%	3.43e-08M*
O=C1c2sc3nc4ccccc4n3c2C(=O)N1c1ccccc1Cl	i	7.94µM*	-1.5%	-3.9%	-22.5%	i
Cc1cc(C)n(-c2nncc(-c3ccccc3)n2)n1	/	-9.7%	0.9%	27.1%	-0.2%	/
COCCCNc1nc2ccccc2nc1NS(=O)(=O)c1cccs1	4.24e-08M*	-3.8%	7.7%	?	?	5.56e-08M*
CCC(=O)OCC(=O)[C@@]1(OC(=O)CC)[C@H](C)C[C@@H]2[C@@H]3[C@H]([C@@H](O)C[C@@]21C)[C@]1(C)C=CC(=O)C=C1C[C@@H]3Cl	i	-0.1%[25.6 µM]	-2.3%[25.7 µM]	-4.9%[17.1 µM]	-1.2%[25.6 µM]	i
Cc1c(F)cccc1NS(=O)(=O)c1ccccc1C#N	2.92e-08M*	1.8%	1.0%	?	2.8%	3.58e-08M*
